Results published in PubChem BioAssay (NCATS).
Inconclusive results are not listed. Active and inactive are the calls of the source. The call rests on the fitted dose curve; in most records, active means well fitted curve in the direction sought with a large enough effect; inconclusive means small, poorly fitted or top-dose-only effect, or another doubt; inactive means no such curve, though single readings can be large; an effect the other way counts as inactive or inconclusive.

Columns and labels:
[1] = Cellular Toxicity (caspase-3) Mesangial (AID 660); settings: mesangial cells, normalized: DMSO 0%, 100 µM tamoxifen 100%; at 91.7 µM (top of the series);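 further: combined caspase 3 and 7 activity read by Caspase-Glo luminescence; cells exposed to compound for 16 h before the caspase read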
Procedure, shortened: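 Human renal glomerular mesangial cells, 1000/well, 5 h at 37 C before 16 h compound treatment. Caspase-Glo 3/7 luminescence after 20 min; normalized to DMSO and 100 uM tamoxifen, AC50 from Hill fit.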

[2] = Cellular Toxicity (caspase-3) SK-N-SH (AID 661);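 further: 0% = DMSO basal and 100% = 10 µM staurosporine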
Procedure, shortened: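 Human SK-N-SH neuroblastoma cells, 1500/well, were exposed to compounds for 16 hours at 37 °C. Caspase-Glo 3/7 luminescence was normalized to DMSO (basal) and 10 uM staurosporine (100%), and AC50 came from a Hill fit.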

[3] = Cellular Toxicity (caspase-3) H-4-II-E (AID 663); settings: H-4-II-E rat hepatoma, scaled: DMSO 0%, 100 µM tamoxifen 100%; at 92.2 µM (top of the series);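 further: cells exposed to compound for 16 hr before readout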
Procedure, shortened: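 Luminescence from caspase-cleaved aminoluciferin substrate, read 20 min after reagent addition, reports caspase 3/7 activation in rat H-4-II-E cells after 16 hr compound exposure. Normalized to DMSO (basal) and 100 uM tamoxifen (100%); AC50 from Hill fits.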

[4] = Cellular Toxicity (caspase-3) Hek293 (AID 664); settings: HEK293 caspase-3 activation, DMSO = 0%, 100 µM tamoxifen = 100%; at 92.2 µM (top of the series);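 further: cells exposed to compound for 16 h at 37 °C before readout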
Procedure, shortened: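 HEK293 cells in complete medium treated 16 h at 37 °C, then Caspase-Glo 3/7 luminescence read after 20 min at room temperature. Normalized to DMSO and 100 uM tamoxifen; AC50 from Hill fit of concentration-response.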

[5] = Cellular Toxicity (caspase-3) N2a (AID 665);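 further: compound exposure lasted 16 h at 37 °C before readout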
Procedure, shortened: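 Mouse N2a neuroblastoma cells, 1500 per well, treated 16 h at 37 °C in complete medium; caspase-3/7 activity by Caspase-Glo luminescence after 1 h. Normalized to DMSO and 10 uM staurosporine; AC50 from Hill fits.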

[6] = Cellular Toxicity (caspase-3) NIH 3T3 (AID 666);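 further: 0% = DMSO basal and 100% = 100 µM tamoxifen stimulation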
Procedure, shortened: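 Mouse NIH 3T3 fibroblasts (1000/well) treated 16 h at 37 C; caspase-3/7 activity measured by Caspase-Glo 3/7 luminescence after 20 min. Normalized to DMSO and 100 uM tamoxifen; AC50 from Hill fits.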

[7] = Cellular Toxicity (caspase-3) Renal Proximal Tubule (AID 667); settings: Potency: caspase-3 activation;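 further: cells exposed to compound for 16 hours at 37 °C before detection; 0% = DMSO basal and 100% = 10 µM staurosporine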
Procedure, shortened: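 In qHTS format, rat primary proximal tubule cells seeded at 1000 per well are exposed to compounds for 16 hours at 37 °C. An increase in Caspase-Glo 3/7 luminescence indicates caspase activation.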

[8] = biological target: Cytochrome P450 3A4 (Homo sapiens) (UniProt P08684); assay: qHTS Assay for Inhibitors and Substrates of Cytochrome P450 3A4 (AID 884); further: on the % scale 0 is the no-effect control and ±100 the full control effect; nearly all actives have a fitted effect of over 50% in size
Chain of Cytochrome P450 3A4 (Homo sapiens) (P08684 whole entry, looked up): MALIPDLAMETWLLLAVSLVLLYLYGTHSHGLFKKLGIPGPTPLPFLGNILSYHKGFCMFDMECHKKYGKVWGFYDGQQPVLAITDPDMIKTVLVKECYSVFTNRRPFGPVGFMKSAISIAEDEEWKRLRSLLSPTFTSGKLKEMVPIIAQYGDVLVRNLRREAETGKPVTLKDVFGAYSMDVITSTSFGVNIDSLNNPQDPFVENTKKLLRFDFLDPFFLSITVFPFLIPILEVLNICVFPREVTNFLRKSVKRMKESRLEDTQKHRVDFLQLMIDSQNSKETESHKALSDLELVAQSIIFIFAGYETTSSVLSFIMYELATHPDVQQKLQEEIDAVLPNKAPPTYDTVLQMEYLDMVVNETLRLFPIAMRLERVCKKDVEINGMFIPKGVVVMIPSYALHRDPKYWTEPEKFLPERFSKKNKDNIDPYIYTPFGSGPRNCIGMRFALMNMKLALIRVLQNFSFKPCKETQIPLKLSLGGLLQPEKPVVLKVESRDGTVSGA
Procedure, shortened: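 20 nM human CYP3A4 with 25 uM Luciferin-PPXE (at KM) in 200 mM KPO4, preincubated 10 min with compound; NADPH regeneration started a 60 min RT reaction. Luciferin detected by luminescence, normalized to 57 uM ketoconazole as full inhibition.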

[9] = Cell Viability - LYMP2-001 (AID 921);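 further: cells exposed to compound for 24 h at 37 °C; 0% = DMSO only and full inhibition = tetraoctylammonium bromide control wells; nearly all actives have a fitted effect of over 70% in size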
Procedure, shortened: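 qHTS, 1536-well; lymphoblastoid cells, 24 hr compound, 37 C; ATP by CellTiter-Glo, 30 min RT; luminescence; Hill-fit AC50.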

[10] = MultiTox-Fluor Cytotoxicity Assay - LYMP1-001 - Dead Cells (AID 946)
Procedure, shortened: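 Seed 2500 LYMP1-001 cells/well, incubate 5 hr at 37 C; add compound, 16 hr at 37 C; add MultiTox-Fluor reagent, 60 min RT; read dead-cell fluorescence Ex/Em=485/520. Normalize to DMSO and 15 uM tetraoctylammonium bromide.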

[11] = MultiTox-Fluor Cytotoxicity Assay - LYMP1-001 - Live Cells (AID 947);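 further: 0% = DMSO only and full inhibition = tetraoctylammonium bromide control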
[12] = Cell Viability - LYMP1-002 - Assay at 16 hr (AID 948);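 further: 0% = DMSO alone and full effect = 92 µM tetraoctylammonium bromide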
Procedure, shortened: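 Acute cytotoxicity is scored as a concentration-dependent fall in intracellular ATP in a human lymphoblastoid line (LYMP1-002) after 16 hr compound exposure at 37 C, measured by luciferase luminescence.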

[13] = MultiTox-Fluor Cytotoxicity Assay - LYMP1-002 - Live Cells (AID 955); further: on the % scale 0 is the no-effect control and ±100 the full control effect
Procedure, shortened: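 Human lymphoblastoid LYMP1-002 cells, 2500/well, treated 16 h at 37 C in complete medium. Live-cell protease activity via GF-AFC fluorescence (Ex/Em 405/510) after 60 min reagent incubation; AC50 from Hill fits.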

[14] = MultiTox-Fluor Cytotoxicity Assay - LYMP1-002 - Dead Cells (AID 960); further: nearly all actives have a fitted effect of over 60% in size
Procedure, shortened: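 Human lymphoblastoid LYMP1-002 cells, 2500/well, treated 16 h at 37 C; dead-cell protease cleavage of bis-AAF-R110 read by fluorescence (485/520); normalized to DMSO and 15 uM tetraoctylammonium bromide; AC50 from Hill fit.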

[15] = MultiTox-Fluor Cytotoxicity Assay - LYMP1-003 - Dead Cells (AID 961); further: nearly all actives have a fitted effect of over 70% in size
Procedure, shortened: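 LYMP1-003 lymphoblastoid, 2500 cells/well, 5 hr settle then 16 hr cpd at 37 C; MultiTox-Fluor reagent 60 min RT; Ex/Em 485/520 dead-cell signal; norm. DMSO = 0%, 15 uM tetraoctylammonium bromide = 100%; Hill AC50.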

[16] = MultiTox-Fluor Cytotoxicity Assay - LYMP1-003 - Live Cells (AID 962);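 further: 0% = DMSO only and full loss = 92 µM tetraoctylammonium bromide; cytotoxic hits lower the live-cell protease signal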
Procedure, shortened: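 LYMP1-003 lymphoblastoid cells, 2500/well in complete medium, treated 16 h at 37 C; live-cell protease cleavage of GF-AFC read by fluorescence (Ex/Em 405/510) after 60 min reagent; AC50 from Hill fits of concentration-response.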

[17] = Cell Viability - LYMP1-003 - Assay at 24 hr (AID 963);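 further: plate controls were DMSO only for no effect and tetraoctylammonium bromide positive control for full effect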
Procedure, shortened: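 Human lymphoblastoid LYMP1-003 cells, 2500/well, treated 24 h at 37 C in complete medium. Viability read as intracellular ATP by CellTiter-Glo luminescence after 30 min at room temperature; AC50 from Hill-equation fits of qHTS concentration-response.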

[18] = Cell Viability - LYMP1-003 - Assay at 40 hr (AID 964); further: on the % scale 0 is the no-effect control and ±100 the full control effect; nearly all actives have a fitted effect of over 60% in size
Procedure, shortened: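 LYMP1-003 human lymphoblastoid cells, 2500/well, preincubated 5 h at 37 C, then treated with compound for 40 h at 37 C. Intracellular ATP read by CellTiter-Glo luminescence after 30 min at room temperature; AC50 from Hill-equation fits.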

[19] = Cell Viability - LYMP2-003 (AID 965);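 further: cells exposed to compounds for 24 h before reading; 0% = DMSO only and full effect = 92 µM tetraoctylammonium bromide; nearly all actives have a fitted effect of over 50% in size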
Procedure, shortened: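 Acute cytotoxicity is scored as a concentration-dependent drop in intracellular ATP, measured by luciferase luminescence in human lymphoblastoid cells treated for 24 hours at 37 C. AC50 values derive from Hill-equation modelling.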

O=C(O)CCSSCCC(=O)O
inactive: caspase-3 activation [1] -0.167% | outcome [2] | caspase-3 activation [3] -0.00623% | caspase-3 activation [4] -0.885% | outcome [5] | outcome [6] | Potency [7] | Potency [8] | Potency [9] | outcome [10] | outcome [11] | outcome [12] | outcome [13] | outcome [14] | Potency [15] | Potency [16] | Potency [17] | Potency [18] | Potency [19]

C/C=C(/C)C#N
inactive: caspase-3 activation [1] -0.503% | outcome [2] | caspase-3 activation [3] 0.589% | caspase-3 activation [4] 0.51% | outcome [5] | outcome [6] | Potency [7] | Potency [8] | Potency [9] | outcome [10] | outcome [11] | outcome [12] | outcome [13] | outcome [14] | Potency [15] | Potency [16] | Potency [17] | Potency [18] | Potency [19]

C(=C/c1ccccc1)/c1ccccc1
inactive: caspase-3 activation [1] 0.853% | outcome [2] | caspase-3 activation [3] 0.852% | caspase-3 activation [4] 5.17% | outcome [5] | outcome [6] | Potency [7] | Potency [8] | Potency [9] | outcome [10] | outcome [11] | outcome [12] | outcome [13] | outcome [14] | Potency [15] | Potency [16] | Potency [17] | Potency [18]

C1COC1
inactive: caspase-3 activation [1] 0.626% | outcome [2] | caspase-3 activation [3] 1.05% | caspase-3 activation [4] -1.66% | outcome [5] | outcome [6] | Potency [7] | Potency [8] | Potency [9] | outcome [10] | outcome [11] | outcome [12] | outcome [13] | outcome [14] | Potency [15] | Potency [16] | Potency [17] | Potency [18] | Potency [19]

CC/C(C)=N/O
inactive: caspase-3 activation [1] 0.891% | outcome [2] | caspase-3 activation [3] -0.877% | caspase-3 activation [4] 1.42% | outcome [5] | outcome [6] | Potency [7] | Potency [8] | Potency [9] | outcome [10] | outcome [11] | outcome [12] | outcome [13] | outcome [14] | Potency [15] | Potency [16] | Potency [17] | Potency [18]

C=Cc1ccccn1
inactive: caspase-3 activation [1] 2.96% | outcome [2] | caspase-3 activation [3] 1.92% | caspase-3 activation [4] 3.43% | outcome [5] | outcome [6] | Potency [7] | Potency [8] | Potency [9] | outcome [10] | outcome [11] | outcome [12] | outcome [13] | outcome [14] | Potency [15] | Potency [16] | Potency [17] | Potency [18]

O=Cc1ccc(Cl)cc1
inactive: caspase-3 activation [1] 0.65% | outcome [2] | caspase-3 activation [3] 0.113% | caspase-3 activation [4] 2% | outcome [5] | outcome [6] | Potency [7] | Potency [8] | Potency [9] | outcome [10] | outcome [11] | outcome [12] | outcome [13] | outcome [14] | Potency [15] | Potency [16] | Potency [17] | Potency [18]

Cc1ccc(C)o1
inactive: caspase-3 activation [1] -0.182% | outcome [2] | caspase-3 activation [3] -0.53% | caspase-3 activation [4] 0.32% | outcome [5] | outcome [6] | Potency [7] | Potency [8] | Potency [9] | outcome [10] | outcome [11] | outcome [12] | outcome [13] | outcome [14] | Potency [15] | Potency [16] | Potency [17] | Potency [18] | Potency [19]

CSc1ccc(C=O)cc1
inactive: caspase-3 activation [1] -0.251% | outcome [2] | caspase-3 activation [3] 2.78% | caspase-3 activation [4] 0.206% | outcome [5] | outcome [6] | Potency [7] | Potency [8] | Potency [9] | outcome [10] | outcome [11] | outcome [12] | outcome [13] | outcome [14] | Potency [15] | Potency [16] | Potency [17] | Potency [18] | Potency [19]

CCOC(=O)OCC
inactive: caspase-3 activation [1] -0.584% | outcome [2] | caspase-3 activation [3] -0.0213% | caspase-3 activation [4] -2.59% | outcome [5] | outcome [6] | Potency [7] | Potency [8] | Potency [9] | outcome [10] | outcome [11] | outcome [12] | outcome [13] | outcome [14] | Potency [15] | Potency [16] | Potency [17] | Potency [18] | Potency [19]

Cc1ccc(N(C)C)cc1
inactive: caspase-3 activation [1] 0.102% | outcome [2] | caspase-3 activation [3] -1.01% | caspase-3 activation [4] -0.882% | outcome [5] | outcome [6] | Potency [7] | Potency [8] | Potency [9] | outcome [10] | outcome [11] | outcome [12] | outcome [13] | outcome [14] | Potency [15] | Potency [16] | Potency [17] | Potency [18] | Potency [19]

Cc1ccc(C)c(O)c1
inactive: caspase-3 activation [1] 0.131% | outcome [2] | caspase-3 activation [3] 0.256% | caspase-3 activation [4] 0.519% | outcome [5] | outcome [6] | Potency [7] | Potency [8] | Potency [9] | outcome [10] | outcome [11] | outcome [12] | outcome [13] | outcome [14] | Potency [15] | Potency [16] | Potency [17] | Potency [18] | Potency [19]

OC/C(Br)=C(\Br)CO
inactive: caspase-3 activation [1] 0.44% | outcome [2] | caspase-3 activation [3] -0.67% | caspase-3 activation [4] 0.816% | outcome [5] | outcome [6] | Potency [7] | Potency [8] | Potency [9] | outcome [10] | outcome [11] | outcome [12] | outcome [13] | outcome [14] | Potency [15] | Potency [16] | Potency [17] | Potency [18] | Potency [19]
